What all share (settings): concentration: 10 µM; 24 h
Test [1] has as its system HCC1569. The experiment in a line: cell number relative to DMSO (% of DMSO); higher = more cells (less growth inhibition / toxicity). In a few lines:
(§1)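 HCC1569 and TDF cells were seeded at 800 per well in 384-well plates in RPMI with 10% FBS and treated with compounds at 10 µM for 24 h at 37 °C, in triplicate. After fixation in 3.7% formaldehyde, cells were stained with a rabbit anti-H1.0 antibody, an AlexaFluor 647 secondary and DAPI, and six fields per well were imaged at ×10. H1.0 nuclear intensity or cell number is given as percent of the plate control, using the median of replicates, with HCC1569 values smoothed for positional effects.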

Test [2] concerns TDF. Described as above. In a few lines:
as §1

Test [3] deals with TDF. The experiment in a line: H1.0 immunofluorescence intensity relative to DMSO (% of DMSO); higher = stronger H1.0 induction, active = 120 or more. In a few lines: as §1
In test [4] the test system is HCC1569. Description: H1.0 immunofluorescence intensity relative to DMSO (% of DMSO); higher = stronger H1.0 induction, active = 140 or more. In a few lines:
as §1

Cell number and H1.0 immunofluorescence intensity data for 24 compounds are collected here from the supplement of paper PMC7156485.
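For H1.0 immunofluorescence intensity relative to DMSO in this document: TDF is a line of transformed human dermal fibroblasts of mesenchymal origin.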
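For cell number relative to DMSO in this document: TDF denotes transformed human dermal fibroblasts of mesenchymal origin.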

For the compound `CCOC(=O)[C@H](Cc1ccc([N+](=O)[O-])cc1)NC(=O)c1ccccc1` [ethyl (2S)-2-(benzoylamino)-3-(4-nitrophenyl)propanoate], the cell number with HCC1569 [1] amounted to 101; in the test on TDF [2] it was 98.3. Besides, the H1.0 immunofluorescence intensity in the test with TDF [3] is 93.8 (inactive); with HCC1569 [4], 95 (inactive).
For the compound `COc1ccc(CC2c3cc(OC)c(OC)cc3CC[N+]2(C)C)cc1OC.[I-]` (stereo unspecified) [Laudanosine methiodide], the cell number in the test on HCC1569 [1] worked out at 101; in the test with TDF [2] it was 112. The H1.0 immunofluorescence intensity in the test with TDF [3] was 91.3 (inactive); in the test on HCC1569 [4] it was 93.6 (inactive).
In the same order, the values of `CCCCCCCCCCCCCC=CC(O)C(CO)NC(=O)CCCCC` (stereo unspecified) [C6 Ceramide] are 100, 59.7, 151 (active) and 101 (inactive).
The corresponding values for `Cl.O=C(O)C1=CCCNC1` [Guvacine hydrochloride] are 97.8, 99.1, 103 (inactive) and 91.1 (inactive).
For `CC(C)S(=O)(=O)N[C@H]1CCOC[C@@H]1c1ccc(-c2ccc(C#N)s2)cc1`, the values for the cell number in the test on HCC1569 [1] and in the test on TDF [2] were 100 and 98.3, respectively. In addition, the H1.0 immunofluorescence intensity in the test with TDF [3] was 96.5 (inactive); with HCC1569 [4], 104 (inactive).
The corresponding values for `COc1cc(Oc2ccnc3cc(OC)c(OC)cc23)ccc1NC(=O)NC(C)c1nccs1` (stereo unspecified) are 68.5, 47, 99.9 (inactive) and 124 (inactive).
The corresponding values for `CC(F)(F)CN1CCOc2c(nn(-c3ccccc3Cl)c2-c2ccc(Cl)cc2)C1=O` are 104, 101, 93.5 (inactive) and 88.3 (inactive).
As for `C[Se]CCC(N)C(=O)O` (stereo unspecified) [Selenomethionine], the cell number in the test on HCC1569 [1] was determined as 100; in the test on TDF [2], 94. The figures for the H1.0 immunofluorescence intensity in the test with TDF [3] and in the test with HCC1569 [4] were 104 (inactive) and 105 (inactive), respectively.
The corresponding values for `Nc1nc(N)nc(-c2cc(Cl)ccc2Cl)n1` [Irsogladine] are 105, 105, 94.5 (inactive) and 107 (inactive).
The corresponding values for `N=S(=O)([O-])Cc1noc2ccccc12.[Na+]` [Zonisamide sodium] are 104, 117, 92.2 (inactive) and 98.6 (inactive).
In the same order, the values of `CN(C)CCCN1c2ccccc2CCc2ccccc21.Cl` [Imipramine.HCl] are 100, 97.4, 95.2 (inactive) and 100 (inactive).
Regarding `O=C(O)Cc1c[nH]c2ccccc12` [Indole-3-acetic acid], the cell number came to 100 with HCC1569 [1] and 102 in the test with TDF [2]. For the same compound, the H1.0 immunofluorescence intensity in the test with TDF [3] is 94.5 (inactive); with HCC1569 [4], 84.8 (inactive).
In the same order, the values of `CC(CN1c2ccccc2Sc2ccccc21)N(C)C.Cl` (stereo unspecified) [Promethazine hydrochloride] are 105, 96.9, 109 (inactive) and 106 (inactive).
Regarding `NC(N)=Nc1nc(CSCCC(N)=NS(N)(=O)=O)cs1`, the values for the cell number in the test with HCC1569 [1] and with TDF [2] were 103 and 110, respectively. Also, the H1.0 immunofluorescence intensity in the test with TDF [3] was 91.1 (inactive); with HCC1569 [4] it was 108 (inactive).
The corresponding values for `COc1cc2oc(-c3ccc(O)c(O)c3)cc(=O)c2c(O)c1OC` are 75, 82, 91.1 (inactive) and 118 (inactive).
In the same order, the values of `Nc1cccc(-c2cc3c(Oc4cccc(O)c4)ncnc3[nH]2)c1` [GSK3b Inhibitor XII, TWS119] are 60.2, 55, 112 (inactive) and 214 (active).
In the same order, the values of `Oc1ccc(-c2c(-c3ccccc3)nn3c(C(F)(F)F)cc(C(F)(F)F)nc23)cc1` are 67.9, 12.4, 154 (active) and 143 (active).
As for `COc1cc2c3cc1Oc1c(OC)c(OC)cc4c1C(Cc1ccc(OC(=O)c5ccc([N+](=O)[O-])cc5)c(c1)Oc1ccc(cc1)CC3N(C)CC2)N(C)CC4` (stereo unspecified) [E6 Berbamine], the cell number in the test with HCC1569 [1] came to 90.2; in the test on TDF [2], 95.2. The values for the H1.0 immunofluorescence intensity with TDF [3] and in the test on HCC1569 [4] were 98.8 (inactive) and 97.7 (inactive), respectively.
In the same order, the values of `c1ccc2c(-c3ccncc3)c[nH]c2c1` [Rho Kinase Inhibitor III, Rockout] are 105, 106, 86.9 (inactive) and 118 (inactive).
In the same order, the values of `N#CC(=Cc1ccc(O)c(O)c1)C(=O)NCCc1ccccc1` [Tyrphostin AG 698] are 84.3, 91, 87.8 (inactive) and 119 (inactive).
Turning to `O=C(Nc1cccc(Nc2ncc(Br)c(NCCc3cnc[nH]3)n2)c1)N1CCCC1`, the cell number in the test on HCC1569 [1] was found to be 51.2; with TDF [2], 33.8. Moreover, the H1.0 immunofluorescence intensity with TDF [3] was 113 (inactive); in the test with HCC1569 [4] it was 109 (inactive).
With `CC(N)(Cc1ccc(O)c(O)c1)C(=O)O` (stereo unspecified) [Methyldopa], the cell number in the test on HCC1569 [1] worked out at 107; in the test on TDF [2], 100. The H1.0 immunofluorescence intensity in the test with TDF [3] is 102 (inactive); in the test on HCC1569 [4] it was 94 (inactive).
Regarding `O=C(O)CC/C=C\C[C@H]1CO[C@@H](c2ccccc2Cl)O[C@H]1c1ccccc1O`, the cell number in the test on HCC1569 [1] amounted to 100; in the test with TDF [2], 96.5. Besides, the H1.0 immunofluorescence intensity in the test on TDF [3] is 95.5 (inactive); with HCC1569 [4] it was 108 (inactive).
In the case of `CC(=O)NCCOC(=O)[C@H](Oc1cccc(C(F)(F)F)c1)c1ccc(Cl)cc1`, the cell number with HCC1569 [1] worked out at 104; with TDF [2], 100. Moreover, the H1.0 immunofluorescence intensity was 95.3 (inactive) in the test on TDF [3] and 104 (inactive) in the test with HCC1569 [4].
